The term Inhibition denotes the relative decrease from the control value, in per cent.

Potency and affinity values are given separately.

We go through ten compounds from ChEMBL document CHEMBL4513146, “CO-ADD screening of Karazin Kharkiv National University (Ukraine) compounds”.

One assay has as its system Klebsiella pneumoniae. The note with it: Concentration 32 ug.mL-1;; ASSAY_TEST Inhibition of Bacterial Growth; detection method Absorption (OD600); MEDIA CAMHB; plate type 384well; NBS; CORNING #3640; time 18 hr.
Another assay concerns Candida albicans. The note with it: Concentration 32 ug.mL-1; ASSAY_TEST Inhibition of Fungal Growth; detection method Absorption (OD530).
The next assay has as its system Cryptococcus neoformans. Conditions: Concentration 32 ug.mL-1; ASSAY_TEST Inhibition of Fungal Growth; detection method Resazurin; Absorption (OD600-OD570); plate type 384well; NBS; CORNING #3640. In general terms: The colour change of resazurin is a common sign of viable cells or microbes.

For `O=C(Cn1nc2c(Oc3ccc(Cl)cc3)nccn2c1=O)Nc1ccc2c(c1)OCO2`, the figures for the Inhibition in the assay on Klebsiella pneumoniae, with Candida albicans and in the assay on Cryptococcus neoformans were 8.17%, 2.32% and -10.77%, respectively.
For `Cc1cc(C)c(NC(=O)CSc2nc3ccccc3n3c(C)nnc23)c(C)c1`, the Inhibition in the assay with Klebsiella pneumoniae is given as 10.14%; with Candida albicans, 1.31%; with Cryptococcus neoformans, -7.76%.
Turning to `Cc1ccc(-c2ccc3nn(CC(=O)N4CCN(c5ccccc5F)CC4)c(=O)n3n2)cc1C`, the Inhibition is reported as 9.79% in the assay on Klebsiella pneumoniae, 0.84% in the assay with Candida albicans and -7.8% in the assay on Cryptococcus neoformans.
In the case of `CCOc1ccc(-n2ccn3c(SCC(=O)Nc4cccc(CC)c4)nnc3c2=O)cc1`, the Inhibition is recorded as -1.92% in the assay with Klebsiella pneumoniae, 12.86% with Candida albicans and -9.18% with Cryptococcus neoformans.
In the case of `CC(C)Sc1ccc2nn(CC(=O)Nc3ccc(Cl)cc3F)c(=O)n2n1`, the figures for the Inhibition in the assay on Klebsiella pneumoniae, in the assay on Candida albicans and in the assay on Cryptococcus neoformans were 7.97%, 16.98% and -18.57%, respectively.
As to `Cc1nnc2ccc(S(=O)(=O)N(Cc3ccccc3F)c3ccc(F)c(F)c3)cn12`, the figures for the Inhibition in the assay with Klebsiella pneumoniae, in the assay with Candida albicans and in the assay with Cryptococcus neoformans were 9.72%, 2.36% and -9.63%, respectively.
For the compound `COc1cccc(-n2ccn3c(SCc4cccc(F)c4)nnc3c2=O)c1`, the figures for the Inhibition in the assay with Klebsiella pneumoniae, in the assay with Candida albicans and in the assay with Cryptococcus neoformans were 9.47%, 1.25% and -9.96%, respectively.
In the case of `O=C(Cn1nc2n(CCc3ccccc3)c(=O)c3ccccc3n2c1=O)Nc1ccc2c(c1)OCO2`, the Inhibition in the assay on Klebsiella pneumoniae is reported as 5.15%; in the assay on Candida albicans, 15.71%; in the assay with Cryptococcus neoformans, -16.57%.
As to `CCCCc1ccc(NC(=O)Cn2nc3ccc(C(=O)Nc4ccc(OC)cc4)cn3c2=O)cc1`, the Inhibition in the assay on Klebsiella pneumoniae is on record as -3.83%; with Candida albicans, 18.36%; with Cryptococcus neoformans it was -8.8%.
For the compound `Cc1nnc2ccc(S(=O)(=O)N(Cc3ccccc3)c3ccc(F)cc3)cn12`, the Inhibition with Klebsiella pneumoniae is reported as 4.54%; in the assay on Candida albicans it was 1.53%; in the assay with Cryptococcus neoformans, -1.68%.
